# Data from PubChem BioAssay (Tox21).
# Where “and” joins values, the source holds several entries; their conditions need not be identical. Identical values can stand only once. Results filed as inconclusive are left out. A call without a number means that no potency is given here. More than one record can exist for a structure, and the calls need not agree. Calls of active or inactive are those of the source. Unless noted, calls follow the shape of the dose curve; as a rule, active = well fitted curve in the direction sought with a large enough effect in the repeat runs; inconclusive = weak or mixed curves; inactive = no such curve, though single readings can be large; an effect the other way counts as inactive or inconclusive.
# Legend:
# [1] = qHTS assay to identify aromatase inhibitors - cell viability counter screen (AID 743084);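 also: cells stimulated with testosterone during compound exposure; nearly all actives have a fitted effect of over 55% in size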; also: potency is read from the fitted curve at half-maximal effect
# [2] = target: Aryl hydrocarbon receptor (Homo sapiens) (UniProt P35869); assay: qHTS assay to identify small molecule that activate the aryl hydrocarbon receptor (AhR) signaling pathway (AID 743085);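 also: HG2L7.5c1 human HepG2 liver cells with stably integrated DRE-driven firefly reporter; series mostly up to about 70 µM; nearly all actives have a fitted effect of over 15% in size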
# Aryl hydrocarbon receptor (Homo sapiens), sequence (P35869 whole entry, looked up): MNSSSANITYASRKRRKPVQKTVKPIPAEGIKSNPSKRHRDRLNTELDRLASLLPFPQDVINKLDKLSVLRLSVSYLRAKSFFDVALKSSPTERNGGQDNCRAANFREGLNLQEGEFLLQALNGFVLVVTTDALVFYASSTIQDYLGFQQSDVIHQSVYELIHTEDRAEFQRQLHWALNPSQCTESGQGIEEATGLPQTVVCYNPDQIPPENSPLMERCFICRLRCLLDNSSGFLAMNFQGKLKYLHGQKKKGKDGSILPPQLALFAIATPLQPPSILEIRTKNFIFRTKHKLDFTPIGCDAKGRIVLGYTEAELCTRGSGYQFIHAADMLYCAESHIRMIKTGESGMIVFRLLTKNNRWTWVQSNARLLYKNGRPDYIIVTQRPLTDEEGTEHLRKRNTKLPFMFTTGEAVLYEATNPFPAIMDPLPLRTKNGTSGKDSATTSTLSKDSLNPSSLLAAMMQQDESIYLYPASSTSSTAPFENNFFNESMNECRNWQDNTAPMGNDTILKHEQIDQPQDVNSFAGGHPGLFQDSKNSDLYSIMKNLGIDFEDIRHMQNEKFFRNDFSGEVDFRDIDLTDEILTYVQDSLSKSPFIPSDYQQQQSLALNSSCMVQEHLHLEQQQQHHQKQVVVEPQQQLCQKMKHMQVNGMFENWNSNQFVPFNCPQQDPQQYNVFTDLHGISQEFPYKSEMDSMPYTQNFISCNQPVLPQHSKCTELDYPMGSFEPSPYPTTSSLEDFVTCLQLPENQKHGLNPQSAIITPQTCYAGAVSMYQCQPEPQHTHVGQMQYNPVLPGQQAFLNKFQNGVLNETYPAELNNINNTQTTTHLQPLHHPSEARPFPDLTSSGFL
# Method in brief: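 Cell line HG2L7.5c1 (human hepatoma, 20× DRE-luc). Plated, 5 h 37C, compound/DMSO added, 24 h 37C. CellTiter-Fluor 30 min 37C → fluorescence; then ONE-Glo 30 min RT → luminescence.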
# [3] = qHTS assay to identify small molecule that activate the aryl hydrocarbon receptor (AhR) signaling pathway - cell viability counter screen (AID 743086);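 also: HepG2 liver cells carrying the AhR DRE luciferase reporter; series mostly up to about 70 µM; nearly all actives have a fitted effect of over 45% in size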
# Method in brief: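 Cytotoxicity counter screen: CellTiter-Fluor signal (30 min, 37 C) in 4000 HepG2 cells/well carrying the DRE-luciferase reporter, following 24 h compound exposure at 37 C.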
# [4] = target: Peroxisome proliferator-activated receptor gamma (Homo sapiens) (UniProt P37231); assay: qHTS assay to identify small molecule antagonists of the peroxisome proliferator-activated receptor gamma (PPARg) signaling pathway (AID 743191; calls by dose curve; also: series mostly up to about 63 µM; nearly all actives have a fitted effect of over 30% in size)
# Peroxisome proliferator-activated receptor gamma (Homo sapiens), sequence (P37231 whole entry, looked up): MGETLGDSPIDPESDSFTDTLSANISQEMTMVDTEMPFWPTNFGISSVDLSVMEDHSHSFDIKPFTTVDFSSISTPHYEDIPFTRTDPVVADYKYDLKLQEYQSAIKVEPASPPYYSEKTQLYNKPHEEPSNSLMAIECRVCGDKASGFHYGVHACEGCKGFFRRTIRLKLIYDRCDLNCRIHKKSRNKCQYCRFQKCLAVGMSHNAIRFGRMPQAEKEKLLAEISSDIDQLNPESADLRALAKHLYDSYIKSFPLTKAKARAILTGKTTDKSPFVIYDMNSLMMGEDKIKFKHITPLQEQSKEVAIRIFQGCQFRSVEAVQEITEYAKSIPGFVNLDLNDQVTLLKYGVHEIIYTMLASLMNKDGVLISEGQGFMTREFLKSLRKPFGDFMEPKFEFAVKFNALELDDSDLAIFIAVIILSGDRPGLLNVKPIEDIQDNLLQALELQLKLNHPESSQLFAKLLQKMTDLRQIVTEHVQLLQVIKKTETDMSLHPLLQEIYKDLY
# Method in brief: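 Beta-lactamase reporter under UAS control in HEK293H PPARg-bla cells; compound treatment 17 h at 37C. Read-out: fluorescence intensity after 1 h room-temperature incubation with LiveBLAzer B/G FRET substrate.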
# [5] = qHTS assay to identify small molecule antagonists of the peroxisome proliferator-activated receptor gamma (PPARg) signaling pathway - cell viability counter screen (AID 743194); also: nearly all actives have a fitted effect of over 55% in size
# Method in brief: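 Viability was measured as CellTiter-Glo luminescence in GeneBLAzer PPARg UAS-bla HEK293H cells. These cells had been exposed 17 h at 37 C to compounds together with rosiglitazone at 50 nM final, with the beta-lactamase readout taken in the same wells.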
# [6] = qHTS assay for small molecule agonists of the antioxidant response element (ARE) signaling pathway - cell viability counter screen (AID 743203; calls by dose curve; also: nearly all actives have a fitted effect of over 55% in size)
# Method in brief: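 ARE-bla HepG2 cells were plated, rested 5 h at 37C/5% CO2, then exposed to compounds in DMSO for 16 h. Viability was read as CellTiter-Glo luminescence after 30 min at room temperature, in the same wells as the ARE screen.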
# [7] = qHTS assay for small molecule activators of the heat shock response signaling pathway - cell viability counter screen (AID 743209); also: nearly all actives have a fitted effect of over 50% in size
# Method in brief: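 HSE-bla HeLa cells plated overnight, then exposed to Tox21 compounds (23 nL in DMSO) for 5 h at 37 C. After the bla reporter read, CellTiter-Glo was added in the same wells and luminescence read after 30 min at room temperature.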
# [8] = qHTS assay for small molecule activators of the heat shock response signaling pathway (AID 743210; active = well fitted activation curve with a large enough effect in the signal ratio in the repeat runs, with a control signal flat, not every such curve was filed as active; the % refers to the signal ratio;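 also: HeLa cells with beta-lactamase reporter driven by heat shock elements; series mostly up to about 63 µM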)
# Method in brief: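 In HSE-bla HeLa cells, 5 h compound incubation (37 C) precedes addition of LiveBLAzer B/G substrate; after 2.5 h at room temperature, fluorescence intensity indicates reporter induction.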
# [9] = target: Peroxisome proliferator-activated receptor delta (Homo sapiens) (UniProt Q03181); assay: qHTS assay to identify small molecule agonists of the peroxisome proliferator-activated receptor delta (PPARd) signaling pathway (AID 743212; calls by dose curve)
# Peroxisome proliferator-activated receptor delta (Homo sapiens), sequence (Q03181 whole entry, looked up): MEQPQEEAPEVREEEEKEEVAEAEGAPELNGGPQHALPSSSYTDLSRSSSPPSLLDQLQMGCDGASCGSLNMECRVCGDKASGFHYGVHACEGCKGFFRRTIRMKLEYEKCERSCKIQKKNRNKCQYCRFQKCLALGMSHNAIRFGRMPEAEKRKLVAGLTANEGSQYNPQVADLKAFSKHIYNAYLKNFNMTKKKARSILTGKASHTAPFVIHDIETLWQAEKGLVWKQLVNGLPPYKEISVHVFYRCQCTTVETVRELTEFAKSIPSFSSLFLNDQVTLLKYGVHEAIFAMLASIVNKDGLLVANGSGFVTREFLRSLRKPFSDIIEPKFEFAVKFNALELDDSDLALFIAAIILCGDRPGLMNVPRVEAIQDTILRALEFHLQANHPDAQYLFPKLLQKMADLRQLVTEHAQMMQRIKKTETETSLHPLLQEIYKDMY
# Method in brief: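 HEK293H UAS-bla reporter cells, human PPARd system; compounds delivered in DMSO after 5 h plating, then at 37 C. Beta-lactamase FRET read, 2 h RT substrate step.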
# [10] = target: Peroxisome proliferator-activated receptor delta (Homo sapiens) (UniProt Q03181); assay: qHTS assay to identify small molecule antagonists of the peroxisome proliferator-activated receptor delta (PPARd) signaling pathway (AID 743215; active = well fitted inhibition curve with a large enough effect in the signal ratio in the repeat runs, not every such curve was filed as active; the % refers to the signal ratio;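 also: cells stimulated with agonist L165041 at 300 nM final during compound exposure; series mostly up to about 62 µM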)
# Method in brief: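 PPARd-bla HEK293H cells (UAS-bla reporter) preincubated 5 h, then given compound plus 300 nM final L165041 agonist for 17 h at 37 C. Beta-lactamase activity read by LiveBLAzer B/G FRET substrate fluorescence after 2 h at room temperature.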
# [11] = qHTS assay to identify small molecule agonists of the farnesoid-X-receptor (FXR) signaling pathway - cell viability counter screen (AID 743218); also: nearly all actives have a fitted effect of over 45% in size
# Method in brief: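 FXR-UAS-bla HEK 293T cells exposed to compounds for 16 h at 37C. Cytotoxicity read in the same wells by CellTiter-Glo luminescence after 30 min at room temperature, following the beta-lactamase FRET read.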
# [12] = target: Bile acid receptor (Homo sapiens) (UniProt Q96RI1); assay: qHTS assay to identify small molecule agonists of the farnesoid-X-receptor (FXR) signaling pathway (AID 743220; active = well fitted activation curve with a large enough effect in the signal ratio in the repeat runs, not every such curve was filed as active; the % refers to the signal ratio)
# Bile acid receptor (Homo sapiens), sequence (Q96RI1 whole entry, looked up): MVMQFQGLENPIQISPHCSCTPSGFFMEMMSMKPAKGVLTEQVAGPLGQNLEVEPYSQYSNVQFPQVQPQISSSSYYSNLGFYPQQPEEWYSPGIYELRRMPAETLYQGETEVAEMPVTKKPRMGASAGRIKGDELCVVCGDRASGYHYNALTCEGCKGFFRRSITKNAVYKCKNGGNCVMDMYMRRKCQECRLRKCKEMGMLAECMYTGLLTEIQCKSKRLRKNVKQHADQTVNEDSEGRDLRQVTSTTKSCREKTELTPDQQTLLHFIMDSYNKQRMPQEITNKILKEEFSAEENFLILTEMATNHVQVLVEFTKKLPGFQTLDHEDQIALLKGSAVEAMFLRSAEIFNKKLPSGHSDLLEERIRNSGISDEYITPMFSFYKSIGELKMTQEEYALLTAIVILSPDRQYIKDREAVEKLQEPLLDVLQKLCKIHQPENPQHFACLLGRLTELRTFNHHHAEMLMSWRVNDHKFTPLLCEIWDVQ
# Method in brief: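 Beta-lactamase reporter under UAS control in GeneBLAzer FXR HEK 293T cells (5000/well) measured with LiveBLAzer FRET substrate after 2 h at room temperature. Compound exposure lasted 16 h at 37C.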
# [13] = qHTS assay to identify small molecule antagonists of the farnesoid-X-receptor (FXR) signaling pathway - cell viability counter screen (AID 743221; active = well fitted cell-killing curve with a large enough effect in the repeat runs, not every such curve was filed as active; also: nearly all actives have a fitted effect of over 50% in size)
# Method in brief: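 Luminescence from CellTiter-Glo measures cytotoxicity in GeneBLAzer FXR-UAS-bla HEK 293T cells. Cells were exposed to compounds with 50 uM chenodeoxycholic acid (final) for 16 h at 37 C, in wells also used for the reporter readout.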
# [14] = target: Vitamin D3 receptor (Homo sapiens) (UniProt P11473); assay: qHTS assay to identify small molecule agonists of the vitamin D receptor (VDR) signaling pathway (AID 743222; calls by dose curve)
# Vitamin D3 receptor (Homo sapiens), sequence (P11473 whole entry, looked up): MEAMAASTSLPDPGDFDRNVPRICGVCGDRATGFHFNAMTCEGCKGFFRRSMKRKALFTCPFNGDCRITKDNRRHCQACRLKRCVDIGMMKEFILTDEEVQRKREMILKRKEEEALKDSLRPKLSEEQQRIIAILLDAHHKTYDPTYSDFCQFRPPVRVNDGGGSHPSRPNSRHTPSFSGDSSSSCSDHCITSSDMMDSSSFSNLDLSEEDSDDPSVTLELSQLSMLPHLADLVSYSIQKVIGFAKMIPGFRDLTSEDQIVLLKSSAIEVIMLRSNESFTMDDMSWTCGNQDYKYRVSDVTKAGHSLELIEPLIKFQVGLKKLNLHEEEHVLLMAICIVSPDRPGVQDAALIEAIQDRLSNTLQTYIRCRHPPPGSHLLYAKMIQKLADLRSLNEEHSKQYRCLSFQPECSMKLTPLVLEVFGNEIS
# Method in brief: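 VDR-bla cells plated 4 h at 37 C, then exposed to compounds for 16 h at 37 C. Beta-lactamase reporter activity measured by fluorescence after 2 h room-temperature loading with LiveBLAzer B/G FRET substrate.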
# [15] = target: Vitamin D3 receptor (Homo sapiens) (UniProt P11473); assay: qHTS assay to identify small molecule antagonists of the vitamin D receptor (VDR) signaling pathway (AID 743223; active = well fitted inhibition curve with a large enough effect in the signal ratio in the repeat runs, not every such curve was filed as active; the % refers to the signal ratio)
# Method in brief: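 Antagonist mode uses 1alpha,25-dihydroxyvitamin D3 at 3 nM final as stimulus. VDR-bla cells receive compounds in DMSO, incubate 16 h at 37C, then a beta-lactamase FRET substrate for 2 h at room temperature before fluorescence measurement.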
# [16] = target: Peroxisome proliferator-activated receptor gamma (Homo sapiens) (UniProt P37231); assay: qHTS assay to identify small molecule agonists of the peroxisome proliferator-activated receptor gamma (PPARg) signaling pathway (AID 743094; active = well fitted activation curve with a large enough effect in the signal ratio in the repeat runs, not every such curve was filed as active; the % refers to the signal ratio; also: potency is read from the fitted curve at half-maximal effect)
# Method in brief: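 GeneBLAzer PPARg UAS-bla HEK293H cells were plated, rested 5 h, then exposed to compounds for 17 h at 37C. Beta-lactamase activity was read by LiveBLAzer B/G FRET substrate fluorescence after 1 h at room temperature.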
# [17] = qHTS assay to identify small molecule agonists of the peroxisome proliferator-activated receptor delta (PPARd) signaling pathway - cell viability counter screen (AID 743211); also: nearly all actives have a fitted effect of over 55% in size
# Method in brief: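 HEK293H PPARd-bla, 3000 cells/well; 5 h preincubation 37C/5% CO2; cpd in DMSO, 17 h 37C; B/G FRET substrate 2 h RT; CellTiter-Glo 30 min RT, luminescence.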
# [18] = qHTS assay to identify small molecule antagonists of the peroxisome proliferator-activated receptor delta (PPARd) signaling pathway - cell viability counter screen (AID 743213); also: nearly all actives have a fitted effect of over 50% in size
# Method in brief: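 Cytotoxicity counter screen: CellTiter-Glo luminescence read 30 min after addition, in the same wells as the reporter assay. There, PPARd UAS-bla HEK293H cells (3000/well) were treated 17 h at 37 C with compound and 300 nM L165041.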
# [19] = qHTS assay for small molecule agonists of the antioxidant response element (ARE) signaling pathway (AID 743202; active = well fitted activation curve with a large enough effect in the signal ratio in the repeat runs, not every such curve was filed as active; the % refers to the signal ratio)
# Method in brief: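 An ARE-responsive beta-lactamase gene stably integrated in HepG2 cells serves as reporter. After 5 h plating and 16 h compound incubation at 37 C, fluorescence of the B/G FRET substrate was measured.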
# [20] = target: Bile acid receptor (Homo sapiens) (UniProt Q96RI1); assay: qHTS assay to identify small molecule antagonists of the farnesoid-X-receptor (FXR) signaling pathway (AID 743217; active = well fitted inhibition curve with a large enough effect in the signal ratio in the repeat runs, not every such curve was filed as active; the % refers to the signal ratio)
# Method in brief: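 FXR-UAS-bla HEK 293T cells (beta-lactamase reporter) given compound plus chenodeoxycholic acid (50 uM final), 16 h at 37C. LiveBLAzer B/G FRET substrate added for 2 h at room temperature; fluorescence read.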
SMILES,Potency [1],Potency [2],Potency [3],Potency [4],Potency [5],Potency [6],outcome [7],outcome [8],outcome [9],outcome [10],Potency [11],outcome [12],outcome [13],outcome [14],Potency [15],Potency [16],Potency [17],Potency [18],Potency [19],Potency [20]
C[C@]12CC[C@@H]3c4ccc(O)cc4C[C@@H](CCCCCCCCCS(=O)CCCC(F)(F)C(F)(F)F)[C@H]3[C@@H]1CC[C@@H]2O (stereo not given in full),inactive,inactive,inactive,inactive,inactive,inactive,inactive,inactive,inactive,inactive,inactive,inactive,inactive,inactive,inactive,–,–,–,–,–
CC1=C(/C=C/C(C)=C/C=C/C(C)=C/C(=O)O)C(C)(C)CCC1,inactive,inactive,inactive,–,inactive,inactive,–,–,–,inactive,–,–,inactive,inactive,inactive,535 nM (active),inactive,inactive,–,–
C=CCOC(=O)CC(C)C,inactive,inactive,inactive,inactive,inactive,inactive,inactive,inactive,inactive,inactive,inactive,inactive,inactive,inactive,inactive,–,–,inactive,inactive,inactive
COC(=O)c1ccc(O)cc1,inactive,inactive,inactive,inactive,inactive,inactive,inactive,inactive,inactive,inactive,inactive,–,inactive,inactive,inactive,–,–,inactive,–,–
CCCCOC(=O)CCCCCCCCC(=O)OCCCC,inactive,inactive,inactive,inactive,inactive,inactive,inactive,inactive,–,–,–,–,–,inactive,inactive,–,inactive,inactive,–,–
C#C[C@]1(O)CC[C@H]2[C@@H]3CCc4cc(O)ccc4[C@H]3CC[C@@]21C,inactive and 48.2 µM (active),inactive,inactive,–,inactive,inactive,inactive,–,inactive,inactive,–,–,–,–,–,inactive,–,inactive,inactive,–
CC(C)(C)NCC(O)c1ccc(O)c(CO)c1 (stereo not given),inactive,inactive,inactive,inactive,inactive,inactive,inactive,inactive,inactive,inactive,–,–,–,–,–,–,–,inactive,–,–
CC(=O)/C=C/C1=C(C)CCCC1(C)C,inactive,inactive,inactive,–,inactive,inactive,inactive,inactive,–,–,–,inactive,inactive,inactive,inactive,inactive,inactive,inactive,inactive,inactive
C=C(C)C(N)=O,inactive,inactive,inactive,inactive,inactive,inactive,inactive,–,–,–,inactive,–,inactive,inactive,inactive,–,inactive,inactive,inactive,–
CCCCCCCCOc1ccc(C(=O)c2ccccc2)c(O)c1,inactive,inactive,inactive,inactive,inactive,inactive,inactive,–,inactive,inactive,–,inactive,inactive,inactive,inactive,–,inactive,inactive,–,inactive
